Holding throughout (test): DAPPL (digital affinity profiling via proximity ligation, sequencing); 10 mM Tris-HCl pH 7.5, 50 mM NaCl, 1 mM DTT, 4% glycerol, room temperature, 30 min; GST-TFs on glutathione beads, 16-mer random dsDNA library, 0.1% formaldehyde crosslink after washing; high values mean tight binding
What all share (settings): protein: recombinant; tags: N-terminal GST; dsDNA, one strand shown

One experiment addresses T1, ERF (Homo sapiens, UniProt P50548 1-548).
T1 sequence: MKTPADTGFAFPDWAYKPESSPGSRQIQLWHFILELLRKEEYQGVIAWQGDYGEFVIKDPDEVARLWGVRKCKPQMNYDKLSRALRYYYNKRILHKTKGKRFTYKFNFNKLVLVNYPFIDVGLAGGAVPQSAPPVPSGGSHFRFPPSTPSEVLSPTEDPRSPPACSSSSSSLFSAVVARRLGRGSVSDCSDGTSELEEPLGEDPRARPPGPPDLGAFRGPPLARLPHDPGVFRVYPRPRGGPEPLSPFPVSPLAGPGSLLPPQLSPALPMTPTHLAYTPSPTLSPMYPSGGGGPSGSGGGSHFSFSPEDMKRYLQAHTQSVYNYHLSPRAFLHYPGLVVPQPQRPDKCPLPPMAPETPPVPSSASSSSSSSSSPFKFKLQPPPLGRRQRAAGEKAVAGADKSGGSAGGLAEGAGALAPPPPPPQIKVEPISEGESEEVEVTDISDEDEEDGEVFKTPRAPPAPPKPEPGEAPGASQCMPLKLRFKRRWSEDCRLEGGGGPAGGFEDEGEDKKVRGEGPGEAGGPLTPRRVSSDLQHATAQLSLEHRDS
A digest of the protocol: (§1)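 Beads coated with glutathione captured GST-fused human transcription factors that had been expressed in yeast, and the factors were then given DNA barcodes and pooled with a tag-only sample. The pools were incubated with 200 nmole of a random double-stranded 16-mer DNA library in Tris/NaCl/DTT/glycerol buffer for 30 min at room temperature, washed, crosslinked with 0.1% formaldehyde and proximity-ligated with BsaI/T4 ligase at 37 °C for 1 h. PCR amplification and Illumina NextSeq500 sequencing came last. Binding signal is each hexamer's read frequency for a factor divided by its frequency for the tag-only sample.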

The target of the next experiment is T2, ETV3L (Homo sapiens, UniProt Q6ZN32 1-361).
T2 sequence: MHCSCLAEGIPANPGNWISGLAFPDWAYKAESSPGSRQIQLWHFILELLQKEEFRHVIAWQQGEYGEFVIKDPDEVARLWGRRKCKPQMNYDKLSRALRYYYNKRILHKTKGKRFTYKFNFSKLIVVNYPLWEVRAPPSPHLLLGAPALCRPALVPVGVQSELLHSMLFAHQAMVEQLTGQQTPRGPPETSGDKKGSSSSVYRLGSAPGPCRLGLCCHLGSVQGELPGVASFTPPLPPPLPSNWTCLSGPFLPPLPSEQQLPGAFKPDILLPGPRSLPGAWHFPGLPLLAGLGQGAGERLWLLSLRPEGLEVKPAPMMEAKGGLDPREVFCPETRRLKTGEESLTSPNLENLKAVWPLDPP
A digest of the protocol: as §1

Another experiment has as its target T3, ETS2 (Homo sapiens, UniProt P15036 1-469).
T3 sequence: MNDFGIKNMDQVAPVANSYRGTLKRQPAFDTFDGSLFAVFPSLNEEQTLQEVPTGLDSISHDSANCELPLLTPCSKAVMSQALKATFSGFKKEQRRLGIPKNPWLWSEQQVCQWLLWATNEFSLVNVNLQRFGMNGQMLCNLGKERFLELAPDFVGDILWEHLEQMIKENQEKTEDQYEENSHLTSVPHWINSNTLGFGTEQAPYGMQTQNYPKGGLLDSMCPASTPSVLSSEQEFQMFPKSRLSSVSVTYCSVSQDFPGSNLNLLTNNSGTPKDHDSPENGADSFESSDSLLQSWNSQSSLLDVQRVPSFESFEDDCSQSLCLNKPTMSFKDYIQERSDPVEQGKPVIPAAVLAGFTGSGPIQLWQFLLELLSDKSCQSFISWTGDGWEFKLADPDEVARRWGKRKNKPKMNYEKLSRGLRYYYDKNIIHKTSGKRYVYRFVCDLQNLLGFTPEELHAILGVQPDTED
The method, boiled down:
as §1

The next experiment has as its target T4, SPDEF (Homo sapiens, UniProt O95238 1-335).
T4 sequence: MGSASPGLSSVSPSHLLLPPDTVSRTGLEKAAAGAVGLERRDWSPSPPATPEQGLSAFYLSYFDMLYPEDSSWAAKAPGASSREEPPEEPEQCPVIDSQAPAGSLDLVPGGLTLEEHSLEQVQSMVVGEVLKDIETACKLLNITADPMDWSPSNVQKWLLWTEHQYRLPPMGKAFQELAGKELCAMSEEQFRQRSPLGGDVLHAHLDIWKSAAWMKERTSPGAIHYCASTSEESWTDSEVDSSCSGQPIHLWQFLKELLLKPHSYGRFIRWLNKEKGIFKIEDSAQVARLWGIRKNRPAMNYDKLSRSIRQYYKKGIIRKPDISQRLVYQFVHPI
A digest of the protocol:
as §1

A further experiment deals with T5, ETV7 (Homo sapiens, UniProt Q9Y603 1-341).
T5 sequence: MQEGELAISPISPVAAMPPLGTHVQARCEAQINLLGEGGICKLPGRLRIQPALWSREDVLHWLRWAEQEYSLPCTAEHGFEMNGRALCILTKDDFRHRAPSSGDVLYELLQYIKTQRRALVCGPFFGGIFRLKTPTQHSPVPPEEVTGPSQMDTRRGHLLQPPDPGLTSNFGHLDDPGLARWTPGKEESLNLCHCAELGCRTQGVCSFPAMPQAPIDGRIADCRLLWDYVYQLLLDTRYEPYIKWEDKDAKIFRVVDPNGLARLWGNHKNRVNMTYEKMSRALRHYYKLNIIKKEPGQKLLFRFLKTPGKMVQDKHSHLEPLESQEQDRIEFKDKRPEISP
A digest of the protocol:
as §1

Another experiment has as its target T6, ELF5 (Homo sapiens, UniProt Q9UKW6-2 1-255).
T6 sequence: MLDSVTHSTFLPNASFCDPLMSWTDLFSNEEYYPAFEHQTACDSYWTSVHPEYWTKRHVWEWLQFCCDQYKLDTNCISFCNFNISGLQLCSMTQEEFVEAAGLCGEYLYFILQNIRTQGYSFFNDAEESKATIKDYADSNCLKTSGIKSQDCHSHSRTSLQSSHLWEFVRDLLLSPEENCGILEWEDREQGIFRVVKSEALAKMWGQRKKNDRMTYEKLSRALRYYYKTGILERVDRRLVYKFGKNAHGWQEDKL
The method, boiled down: as §1

The next experiment deals with T7, ETV3 (Homo sapiens, UniProt P41162-2 1-143).
T7 sequence: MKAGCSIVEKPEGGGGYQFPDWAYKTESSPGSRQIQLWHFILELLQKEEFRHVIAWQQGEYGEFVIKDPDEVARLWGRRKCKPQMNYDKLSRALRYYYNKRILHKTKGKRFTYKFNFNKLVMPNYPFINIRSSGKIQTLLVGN
A digest of the protocol: as §1

The target of a further experiment is ETV6 (Homo sapiens, UniProt P41212 1-452). The method, boiled down: as §1
Chain of ETV6 (P41212 whole entry): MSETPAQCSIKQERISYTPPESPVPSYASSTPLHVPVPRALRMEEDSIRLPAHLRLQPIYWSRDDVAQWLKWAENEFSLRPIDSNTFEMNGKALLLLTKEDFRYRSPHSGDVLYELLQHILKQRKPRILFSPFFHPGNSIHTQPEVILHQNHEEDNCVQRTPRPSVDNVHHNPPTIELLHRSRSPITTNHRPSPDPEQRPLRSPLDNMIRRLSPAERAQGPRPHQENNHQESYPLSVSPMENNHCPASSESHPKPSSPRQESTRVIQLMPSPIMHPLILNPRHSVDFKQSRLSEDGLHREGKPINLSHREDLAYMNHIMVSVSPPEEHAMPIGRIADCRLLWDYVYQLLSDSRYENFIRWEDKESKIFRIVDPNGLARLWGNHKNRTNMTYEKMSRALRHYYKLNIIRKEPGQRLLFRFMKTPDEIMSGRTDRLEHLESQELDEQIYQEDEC

On to AAAAAA, for which the binding signal in the experiment with ERF is 1.35 fold enrichment (6-mer frequency, TF over GST control); with ETV3L it was 1.28 fold enrichment (6-mer frequency, TF over GST control); with ETS2, 1.34 fold enrichment (6-mer frequency, TF over GST control); with SPDEF it was 1.21 fold enrichment (6-mer frequency, TF over GST control); with ETV7 it was 1.31 fold enrichment (6-mer frequency, TF over GST control); with ELF5 it was 1.29 fold enrichment (6-mer frequency, TF over GST control). Besides, the binding signal in the experiment with ETV3 was 1.33 fold enrichment (6-mer frequency, TF over GST control); with ETV6 it was 1.35 fold enrichment (6-mer frequency, TF over GST control).
Regarding GGAAGT, the binding signal in the experiment with ERF is 2.56 fold enrichment (6-mer frequency, TF over GST control); in the experiment with ETV3L, 2.86 fold enrichment (6-mer frequency, TF over GST control); with ETS2, 3.2 fold enrichment (6-mer frequency, TF over GST control); with SPDEF it was 2.97 fold enrichment (6-mer frequency, TF over GST control); with ETV7 it was 2.91 fold enrichment (6-mer frequency, TF over GST control); with ELF5, 3.88 fold enrichment (6-mer frequency, TF over GST control). Moreover, the binding signal was 3.42 fold enrichment (6-mer frequency, TF over GST control) with ETV3 and 3.88 fold enrichment (6-mer frequency, TF over GST control) with ETV6.
On to GTTTCA, for which the binding signal with ERF was 1.35 fold enrichment (6-mer frequency, TF over GST control); in the experiment with ETV3L, 1.35 fold enrichment (6-mer frequency, TF over GST control); in the experiment with ETS2, 1.34 fold enrichment (6-mer frequency, TF over GST control); with SPDEF, 1.22 fold enrichment (6-mer frequency, TF over GST control); in the experiment with ETV7, 1.21 fold enrichment (6-mer frequency, TF over GST control); with ELF5, 1.35 fold enrichment (6-mer frequency, TF over GST control). Further, the binding signal is 1.3 fold enrichment (6-mer frequency, TF over GST control) with ETV3 and 1.21 fold enrichment (6-mer frequency, TF over GST control) in the experiment with ETV6.
Take GGTTTG: the binding signal with ERF was 1.26 fold enrichment (6-mer frequency, TF over GST control); with ETV3L, 1.16 fold enrichment (6-mer frequency, TF over GST control); with ETS2, 1.15 fold enrichment (6-mer frequency, TF over GST control); with SPDEF, 1.06 fold enrichment (6-mer frequency, TF over GST control); with ETV7 it was 1.11 fold enrichment (6-mer frequency, TF over GST control); in the experiment with ELF5, 1.16 fold enrichment (6-mer frequency, TF over GST control). Further, the binding signal is 1.25 fold enrichment (6-mer frequency, TF over GST control) with ETV3 and 1.17 fold enrichment (6-mer frequency, TF over GST control) with ETV6.
On to TTTGGG, for which the binding signal with ERF is 1.39 fold enrichment (6-mer frequency, TF over GST control); in the experiment with ETV3L, 1.46 fold enrichment (6-mer frequency, TF over GST control); in the experiment with ETS2, 1.3 fold enrichment (6-mer frequency, TF over GST control); in the experiment with SPDEF, 1.25 fold enrichment (6-mer frequency, TF over GST control); with ETV7, 1.29 fold enrichment (6-mer frequency, TF over GST control); with ELF5, 1.26 fold enrichment (6-mer frequency, TF over GST control). Besides, the binding signal with ETV3 is 1.32 fold enrichment (6-mer frequency, TF over GST control); with ETV6, 1.3 fold enrichment (6-mer frequency, TF over GST control).
In the case of TACCTG, the binding signal is 1.22 fold enrichment (6-mer frequency, TF over GST control) with ERF; 1.09 fold enrichment (6-mer frequency, TF over GST control) with ETV3L; 1.15 fold enrichment (6-mer frequency, TF over GST control) with ETS2; 1.11 fold enrichment (6-mer frequency, TF over GST control) with SPDEF; 1.24 fold enrichment (6-mer frequency, TF over GST control) with ETV7; 1.21 fold enrichment (6-mer frequency, TF over GST control) with ELF5. Also, the binding signal with ETV3 was 1.19 fold enrichment (6-mer frequency, TF over GST control); with ETV6, 1.2 fold enrichment (6-mer frequency, TF over GST control).
CCTCAC: the binding signal in the experiment with ERF is 1.09 fold enrichment (6-mer frequency, TF over GST control); with ETV3L it was 1.19 fold enrichment (6-mer frequency, TF over GST control); with ETS2, 1.19 fold enrichment (6-mer frequency, TF over GST control); with SPDEF it was 1.24 fold enrichment (6-mer frequency, TF over GST control); with ETV7, 1.15 fold enrichment (6-mer frequency, TF over GST control); in the experiment with ELF5, 1.22 fold enrichment (6-mer frequency, TF over GST control). Moreover, the binding signal with ETV3 is 1.12 fold enrichment (6-mer frequency, TF over GST control); in the experiment with ETV6 it was 1.07 fold enrichment (6-mer frequency, TF over GST control).
Take CACTAC: the binding signal is 1.33 fold enrichment (6-mer frequency, TF over GST control) in the experiment with ERF; 1.29 fold enrichment (6-mer frequency, TF over GST control) in the experiment with ETV3L; 1.31 fold enrichment (6-mer frequency, TF over GST control) in the experiment with ETS2; 1.14 fold enrichment (6-mer frequency, TF over GST control) with SPDEF; 1.27 fold enrichment (6-mer frequency, TF over GST control) with ETV7; 1.26 fold enrichment (6-mer frequency, TF over GST control) in the experiment with ELF5. Moreover, the binding signal was 1.26 fold enrichment (6-mer frequency, TF over GST control) in the experiment with ETV3 and 1.24 fold enrichment (6-mer frequency, TF over GST control) with ETV6.
Turning to TGTCCC, the binding signal was 1.26 fold enrichment (6-mer frequency, TF over GST control) with ERF; 1.18 fold enrichment (6-mer frequency, TF over GST control) with ETV3L; 1.41 fold enrichment (6-mer frequency, TF over GST control) in the experiment with ETS2; 1.34 fold enrichment (6-mer frequency, TF over GST control) in the experiment with SPDEF; 1.46 fold enrichment (6-mer frequency, TF over GST control) with ETV7; 1.44 fold enrichment (6-mer frequency, TF over GST control) in the experiment with ELF5. The binding signal with ETV3 is 1.2 fold enrichment (6-mer frequency, TF over GST control); in the experiment with ETV6, 1.28 fold enrichment (6-mer frequency, TF over GST control).

The values are drawn from paper PMC7862700, “An all-to-all approach to the identification of sequence-specific readers for epigenetic DNA modifications on cytosine”.
